# Shown is part of a subset that was picked to be rich in hits.
# Tg IFNy HTS: blocks Toxoplasma gondii growth in the presence of IFN-gamma; Toxoplasma gondii growth in IFN-gamma-treated host cells; hits give low values; activity change, negative = inhibition, % (test concentration not listed); AID 1259416; 69,000 compounds, 3.8% hits; in the data active = activity change below about -70%, passing the limit was not always enough;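 note: host cells are HeLa cells infected with Toxoplasma gondii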
# Starred values were filed as active, the others as inactive.
SMILES,Tg IFNy HTS
COc1cc(C(=O)ON=C2C3CC4CC(C3)CC2C4)cc(OC)c1OC,-106*
CCN(CC)c1ncnc2c1cnn2CC(=O)NCc1ccc(OC)cc1,-99*
CN(C)C(=O)CN1C[C@]23CN(Cc4cnn(C)c4)C[C@@H](C[C@@H]2S1(=O)=O)O3,-108*
COc1cc(CNC(=O)C2CCCN(c3nc4ccccc4n3C)C2)cc(OC)c1OC (stereo not given),-49
Fc1ccccc1OCCNC1CCC2(CCNCC2)CC1,-11
c1ccc2c(c1)COC(c1cnc(N3CCOCC3)nc1)N2 (stereo not given),87
Cc1cc(NC(=O)CSc2nnc3n(Cc4ccccc4)c4ccccc4n23)no1,-2
Cc1ccc(C2c3[nH]c4ccccc4c3CCN2C(=O)C2CC2)cc1 (stereo not given),146
CC(C)n1nc(-c2ccc3oc(N)nc3c2)c2c(N)ncnc21,-83*
Cc1cccc(C(NC(=O)CCN2CCCCO2)c2cccs2)c1 (stereo not given),3
COc1ccc(OC)c(CNc2nc(-c3nnc(-c4cccc(Cl)c4)o3)nc3ccccc23)c1,-103*
C[C@H]1CN([C@@H](C)CO)S(=O)(=O)c2ccc(C#CCC3CCCC3)cc2O[C@H]1CN(C)C(=O)c1cnccn1,-91*
COc1cccc(CNC(=O)c2nc(Nc3ccc(F)cc3)c3ccccc3n2)c1,22
O=C(NCCc1cc(Cl)c2c(c1)OCCO2)C1(c2cccc(F)c2)CCOCC1,-6
O=C(NCCc1csc(-c2cccc(F)c2)n1)C(=O)Nc1ccc(F)cc1,-37
O=C(Cn1c(=O)cc(C(=O)N2CCc3ccccc3C2)c2ccccc21)Nc1ccc(F)c(Cl)c1,-72*
CS(=O)(=O)N1C[C@@H]2N[C@H](C1)[C@@H]2c1ccc(-c2ccccc2)cc1,-67
COc1ccc(C2c3[nH]c4ccccc4c3CCN2C(=O)c2ccc(Br)cc2)cc1 (stereo not given),-89*
COC(=O)C[C@H]1C(C)(C)C(=O)[C@@H]2CC3C4=CC(=O)O[C@@H](c5ccoc5)[C@]4(C)CCC3[C@@]1(C)C2=O (stereo not given in full),-1
CCOc1ccc(NC(=O)N2CCC3(CC2)NC(=O)c2ccc(Cl)cc2N3CC)cc1,356
CO[C@H]1COC[C@@H]1NC(=O)c1ccc(CSc2ccccn2)cc1,12
O=C(c1ccco1)N1CCc2c([nH]c3ccccc23)C1c1cccnc1 (stereo not given),-44
Cn1cccc1-c1cc(C(=O)N2CCc3c(nc[nH]c3=O)C2)[nH]n1,-7
CC(C)OCC(=O)Nc1cnn(CC(=O)Nc2ccc(F)cc2)c1,2
O=C(Nc1ncc(Cc2cccc3ccccc23)s1)c1ccc(Cl)cc1,-101*
SMILES,Tg IFNy HTS
CCOC(=O)c1nc(C)nc(Sc2ccc(Cl)cc2)c1C,11
COc1ccc(-c2cc(N)nc(N)n2)cc1,16
CC(C)c1noc(-c2cc(=O)n(CC(=O)Nc3ccc(Cl)cc3)c3ccccc23)n1,50
C[C@H](Cn1nnc2ccccc21)NC(=O)c1cc(C(C)(C)C)nn1C,2
Cc1nnc(-c2ccccc2/C=C/c2ccccc2)o1,-32
CN1CCc2ccccc2Cc2[nH]c3ccccc3c2CC1,7
CC(C)CC(=O)N1C[C@@H]2c3nc(Nc4ccccc4)ncc3CS(=O)(=O)[C@H]2C1,5
COc1ccc(CN2C[C@@H]3CC[C@@](O)(c4ncccc4C)[C@@H]3C2)cc1,-51
O=C(NOCCO)c1cc(CN2OCCCC2=O)c(F)c(F)c1Nc1ccc(I)cc1F,9
Cc1ccc(NC(=O)CN2C(=O)CCc3cc(S(=O)(=O)N4CCC(C)CC4)ccc32)cc1N(C)C,149
Cc1nc(C)c(C(=O)NC(c2cc(=O)[nH]c(N3CCOCC3)n2)C(C)C)s1 (stereo not given),17
O=C(CN1C(=O)CCc2cc(S(=O)(=O)N3CCCCC3)ccc21)NC1CCCc2ccccc21 (stereo not given),-13
COc1ccc(S(=O)(=O)NCCc2sc(-c3cccc(F)c3)nc2C)cc1OC,14
CCOc1ccc(S(=O)(=O)N2CCc3nc(-c4ccccc4)sc3C2)cc1,15
CCOc1ccc(N(Cc2nc(-c3ccccc3OCC)oc2C)S(=O)(=O)c2cccs2)cc1,-36
O=C(CNCc1ccccc1Cl)NC(c1ccccc1)c1ccccc1,10
Cc1cc(C)c(NC(=O)COc2nc(C)nc3ccccc23)c(C)c1,-13
Cc1nc(C(C)C)ncc1C(=O)N1CC(c2ccncc2)C1,2
O=C(CCc1ccncc1)N1CCC(Oc2cccnc2)CC1,-8
O=C(c1nsc(Cl)c1Cl)N1C[C@H]2Cc3cnc(N4CCCC4)nc3[C@H]2C1,-37
COc1cccc(CN2C[C@@H](C(=O)N3CCCCO3)[C@@H]3OCC[C@H]32)n1,-38
CN(CCc1ccccn1)Cc1cccc(C(=O)Nc2cnn(C)c2)c1,-4
CO[C@H]1CC(O[C@@H]2/C(C)=C/C[C@@H]3C[C@@H](C[C@]4(C=C[C@H](C)[C@@H](C5CCCCC5)O4)O3)OC(=O)[C@@H]3C=C(C)[C@@H](O)[C@H]4OC/C(=C\C=C\[C@@H]2C)[C@]43O)O[C@@H](C)C1O[C@H]1C[C@H](OC)[C@@H](O)[C@H](C)O1 (stereo not given in full),-73*
